Source: PubChem BioAssay
BAZ2B inh – BAZ2B (human) inhibition | AlphaScreen BAZ2B-H3K14Ac peptide displacement | Potency, µM (series often up to 114 µM), actives largely listed as inhibitors | 4.4% of 360,000 active; note: nearly all actives have a fitted effect of over 60% in size
Target sequence (Q9UIF8 whole entry, looked up): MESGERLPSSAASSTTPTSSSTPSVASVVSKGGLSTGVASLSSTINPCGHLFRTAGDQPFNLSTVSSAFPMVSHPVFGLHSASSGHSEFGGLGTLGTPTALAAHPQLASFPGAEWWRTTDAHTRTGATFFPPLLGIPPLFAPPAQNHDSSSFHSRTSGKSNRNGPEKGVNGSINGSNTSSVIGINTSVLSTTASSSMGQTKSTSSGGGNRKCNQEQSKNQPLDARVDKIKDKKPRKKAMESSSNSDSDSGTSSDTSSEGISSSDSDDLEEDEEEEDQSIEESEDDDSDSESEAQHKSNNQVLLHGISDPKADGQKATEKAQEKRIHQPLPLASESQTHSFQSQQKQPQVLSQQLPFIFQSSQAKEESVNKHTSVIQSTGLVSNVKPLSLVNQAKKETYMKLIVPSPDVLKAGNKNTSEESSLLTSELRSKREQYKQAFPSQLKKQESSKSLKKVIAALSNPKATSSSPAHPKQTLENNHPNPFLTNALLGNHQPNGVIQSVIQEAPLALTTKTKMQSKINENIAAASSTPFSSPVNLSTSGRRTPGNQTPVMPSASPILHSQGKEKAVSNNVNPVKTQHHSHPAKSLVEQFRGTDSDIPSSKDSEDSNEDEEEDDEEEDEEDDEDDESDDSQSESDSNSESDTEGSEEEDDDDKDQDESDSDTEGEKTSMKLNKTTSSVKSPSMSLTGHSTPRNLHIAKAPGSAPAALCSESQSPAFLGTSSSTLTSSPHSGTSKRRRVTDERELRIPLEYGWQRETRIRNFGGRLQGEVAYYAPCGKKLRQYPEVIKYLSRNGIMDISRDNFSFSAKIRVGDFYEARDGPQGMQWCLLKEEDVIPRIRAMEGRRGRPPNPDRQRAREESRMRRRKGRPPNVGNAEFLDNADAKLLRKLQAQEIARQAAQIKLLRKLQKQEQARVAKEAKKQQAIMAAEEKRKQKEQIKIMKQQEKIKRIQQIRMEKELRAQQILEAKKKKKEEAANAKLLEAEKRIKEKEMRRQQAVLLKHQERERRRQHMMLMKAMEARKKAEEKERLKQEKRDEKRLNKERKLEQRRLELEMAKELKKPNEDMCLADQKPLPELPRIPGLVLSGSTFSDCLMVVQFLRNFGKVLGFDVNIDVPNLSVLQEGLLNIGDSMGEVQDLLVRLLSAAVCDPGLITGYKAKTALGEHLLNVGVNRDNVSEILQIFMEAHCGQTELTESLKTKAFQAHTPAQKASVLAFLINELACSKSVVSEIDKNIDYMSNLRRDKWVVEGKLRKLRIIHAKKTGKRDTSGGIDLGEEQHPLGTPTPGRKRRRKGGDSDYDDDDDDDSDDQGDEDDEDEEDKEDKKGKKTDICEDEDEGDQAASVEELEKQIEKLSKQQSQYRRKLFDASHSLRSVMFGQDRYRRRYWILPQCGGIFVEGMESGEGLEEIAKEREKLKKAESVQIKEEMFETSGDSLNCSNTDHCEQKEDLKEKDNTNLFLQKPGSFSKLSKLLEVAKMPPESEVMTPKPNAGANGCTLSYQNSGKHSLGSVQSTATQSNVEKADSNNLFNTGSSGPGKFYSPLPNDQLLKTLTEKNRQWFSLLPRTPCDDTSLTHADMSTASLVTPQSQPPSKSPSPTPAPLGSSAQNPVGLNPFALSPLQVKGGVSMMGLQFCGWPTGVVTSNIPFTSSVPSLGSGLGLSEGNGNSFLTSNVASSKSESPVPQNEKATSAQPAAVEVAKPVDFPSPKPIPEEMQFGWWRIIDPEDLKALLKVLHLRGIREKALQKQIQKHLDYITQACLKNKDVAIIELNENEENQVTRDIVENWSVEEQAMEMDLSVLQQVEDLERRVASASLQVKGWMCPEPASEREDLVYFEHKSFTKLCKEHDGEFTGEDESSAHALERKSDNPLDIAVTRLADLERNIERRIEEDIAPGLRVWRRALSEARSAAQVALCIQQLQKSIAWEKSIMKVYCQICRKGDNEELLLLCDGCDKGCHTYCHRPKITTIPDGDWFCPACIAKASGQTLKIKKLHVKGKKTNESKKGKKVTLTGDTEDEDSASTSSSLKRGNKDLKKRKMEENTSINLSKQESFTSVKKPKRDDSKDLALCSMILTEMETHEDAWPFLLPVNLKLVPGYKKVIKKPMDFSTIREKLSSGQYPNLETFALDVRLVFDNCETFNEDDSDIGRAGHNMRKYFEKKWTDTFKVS
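Compounds, titrated to a top concentration of 110 uM, were incubated 30 min at room temperature with preformed BAZ2B/acetyl-K14 H3 peptide complex (50 nM each). Proximity signal was measured by AlphaScreen after 20 min with beads.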
L3MBTL1 block – inhibitors of human L3MBTL1; Q9Y468; AlphaScreen L3MBTL1–H3K9me1 peptide binding; Potency, µM (titrated, usually from 57.1 µM), usual class: inhibitors; 0.66% of 230,000 active; note: nearly all actives have a fitted effect of over 60% in size
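L3MBTL1 (50 nM) pre-complexed 30 min with biotinylated H3(1-15)K9me1 peptide (75 nM), then compounds added for 30 min at room temperature; AlphaScreen streptavidin donor/nickel chelate acceptor beads (10 ug/mL final) read after 30 min dark incubation.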
G9a inh-1 – G9a (human) methyltransferase inhibition; Q96KQ7; AID 504332; G9a H3K9 monomethylation, AlphaScreen, 2 h; 8.8% of 350,000 active; Potency, µM (highest dose often 102 µM), hits mostly inhibitors; note: nearly all actives have a fitted effect of over 75% in size
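G9a (20 nM) preincubated 15 min RT with compounds, then 500 nM biotinylated H3K9 peptide and 20 uM SAM added; 2 h RT reaction. Monomethyl-H3K9 product detected by AlphaScreen with anti-H3K9me1 antibody, streptavidin donor and anti-rabbit IgG acceptor beads.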
HP1b chromo inh – HP1-beta chromodomain-methylated histone interaction inhibition; AlphaScreen HP1-beta / biotin-H3K9me3 peptide binding; Potency, µM (top dose mostly 114 µM), most hits filed as inhibitors; 0.56% of 390,000 active; note: nearly all actives have a fitted effect of over 70% in size
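AlphaScreen: HP1-beta (50 nM) preformed 30 min with biotin-H3(1-18)K9me3 peptide (50 nM) in PBS pH 7.4, 0.01% Tween-20. Compound added for 30 min at RT, then streptavidin donor/nickel chelate acceptor beads (10 ug/mL) for 30 min.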
JMJD2A Tudor inh – blocks the human JMJD2A Tudor domain. 4.4% of 390,000 active. AlphaScreen JMJD2A-Tudor / H3K4me3 peptide binding. AID 504339. Potency, µM (top dose mostly 114 µM), actives largely listed as inhibitors; note: nearly all actives have a fitted effect of over 50% in size
JMJD2E confirm – JMJD2E (human) demethylase inhibition, confirmation. Potency, µM (series often up to 56.8 µM), most hits filed as inhibitors. 93% of 140 active. AID 2677. shares compounds with JMJD2A Tudor inh. Recombinant JMJD2E, FDH-coupled NADH fluorescence (FDH is formaldehyde dehydrogenase)
FDH inh – FDH (Pseudomonas putida) inhibition counter-screen; shares compounds with JMJD2A Tudor inh; FDH enzyme assay, NADH fluorescence kinetic; Potency, µM (titrated, usually from 56.7 µM), actives largely listed as inhibitors; 10% of 140 active; AID 2680
G9a inh-2 – inhibits human G9a histone lysine methyltransferase, hit confirmation | shares compounds with JMJD2A Tudor inh | G9a H3K9 monomethylation, AlphaScreen, 2 h | Potency, µM, actives largely listed as inhibitors | 89% of 370 active; note: nearly all actives have a fitted effect of over 65% in size
RGS4 confirm – confirmation of human RGS4 inhibitors; shares compounds with JMJD2A Tudor inh; RGS4 GAP activity, Transcreener GDP fluorescence polarization; Potency, µM, most hits filed as inhibitors; 80% of 25 active; AID 602388
Hits are given with their value; – = inactive; ? = inconclusive; · = no result shown; [ ] = dose if it differs, or a comment. The list is not random: actives were taken first. Their share in the collection is about 11%. Calls come from the whole dose curve; as a rule, active = well fitted curve in the direction sought with a large enough effect; inconclusive = small, poorly fitted or top-dose-only effect, or another doubt; inactive = no such curve, though single readings can be large; an effect the other way counts as inactive or inconclusive.

SMILES | BAZ2B inh | L3MBTL1 block | G9a inh-1 | HP1b chromo inh | JMJD2A Tudor inh | G9a inh-2 | others
COc1ccc(NC(=O)CSc2nc(-c3ccco3)cc(C(F)(F)F)n2)cc1Cl | – | · | – | – | – | ·
CC(C)OCc1ccc(C(=O)N2CCN(S(=O)(=O)c3ccc(Br)s3)CC2)cc1 | – | – | ? | – | – | 44.7
COc1ccc(OC)c(C2=NS(=O)(=O)N(C)C(C(=O)NCc3ccco3)=C2)c1 | – | · | – | ? | ? | ·
CC(NCc1ccc2c(c1)OCO2)C(=O)NC1CCCCC1 (configuration not stated) | – | – | – | – | ? | ·
CC(C)CC(=O)NC(NC(=S)Nc1cccc2cccnc12)C(Cl)(Cl)Cl (configuration not stated) | – | – | ? | – | – | ·
COc1ccc(Cl)cc1NC(=O)c1c(NCc2cccnc2)sc2c1CCCC2 | ? | · | ? | – | ? | 1.82
OC(COc1ccc(F)cc1)CN1CCN(CC(O)COc2ccc(F)cc2)CC1 (configuration not stated) | – | · | – | – | – | ·
Cc1cc2cc(CN(Cc3ccc4c(c3)OCO4)Cc3nnnn3C3CCCC3)c(=O)[nH]c2cc1C | · | – | – | – | – | ·
CN1CCC(N(C)CC(=O)Nc2cccc(Oc3ccccc3)c2)CC1 | 50µM | · | ? | – | 6.3µM | ?
Cc1ccccc1CN1C(=O)c2ccccc2S(=O)(=O)c2ccc(C(=O)OCC3CCCO3)cc21 (configuration not stated) | – | · | – | – | – | ·
CCOC(=O)c1c(-c2ccc(C)o2)csc1NC(=S)NC(=O)c1cccs1 | ? | – | ? | – | – | ·
CCCCOc1ccc(C2c3c(-c4ccccc4O)n[nH]c3C(=O)N2Cc2ccncc2)cc1OC (configuration not stated) | ? | · | – | – | ? | ·
Oc1c(C(Nc2nccs2)c2ccc(C(F)(F)F)cc2)ccc2cccnc12 (configuration not stated) | – | · | – | – | 45µM | · | JMJD2E confirm=22µM;FDH inh=–
CCN(CC)c1ccc(NC(=O)COC(=O)Cc2ccsc2)cc1 | 45µM | ? | 2.8µM | ? | 50µM | 6.3
COc1ccc(-c2csc(NC(=O)C3CCCCN3S(=O)(=O)c3ccccc3)n2)cc1 (configuration not stated) | – | – | – | – | – | ·
O=C(O)CCC(=O)Nc1ccc(N2CCCCCC2)cc1 | ? | –[11.4 µM] | 0.891µM | – | – | 0.71
c1cncc(-c2nc(-c3ccco3)cs2)c1 | ? | · | ? | – | ? | 10
Cc1ccc(C)c(S(=O)(=O)N2CCN(Cc3ccc(O)c4ncccc34)CC2)c1 | · | ? | – | – | – | · | JMJD2E confirm=35µM;FDH inh=?
CN(C)c1ccc(NC(=O)CN2CCN(S(=O)(=O)c3cc(Cl)ccc3Cl)CC2)cc1 | 35µM | · | 1.4µM | ? | ? | 4.5
NC(=O)c1ccc(-n2nnnc2SCC(=O)c2ccc(O)c(O)c2)cc1 | ? | ? | 11µM | – | ? | · | JMJD2E confirm=7.9µM;FDH inh=–
CCOc1cc(CN2CCN(S(=O)(=O)c3ccc(C)cc3)CC2)ccc1OC | 50µM | · | 0.89µM | ? | 25µM | 32
COc1cccc(NC(=O)Cc2nnc(SCC(=O)c3ccccc3)n2C)c1 | – | – | 0.355µM | – | – | 0.71
COc1ccc(CC(=O)Nc2cc(-c3nc4cccnc4s3)ccc2C)cc1 | ? | · | ? | – | ? | ·
COC(=O)c1c(NC(=O)c2ccc(C(C)(C)C)cc2)sc2c1CCC(C)C2 (configuration not stated) | – | · | – | – | – | ·
COc1ccc(-n2c(/C=C/c3cccc(C(F)(F)F)c3)nc3ccccc3c2=O)cc1Cl | – | · | – | – | – | ·
SMILES | BAZ2B inh | L3MBTL1 block | G9a inh-1 | HP1b chromo inh | JMJD2A Tudor inh | G9a inh-2 | others
CCCOc1ccc(C(=O)Nc2ccc(N(C)C)cc2)cc1 | – | · | ? | – | – | 1
COc1cc(CNc2ccc(N3CCCC3)cc2)ccc1OCc1ccccc1 | 12.6µM | ? | ? | ? | 35.5µM | 2.52
COC(=O)c1ccccc1NC(=O)Cn1c(SC)c(F)cnc1=O | – | · | 0.562µM | – | – | 8.93
Cc1ccc(NC(=O)CC2SC3=NCCCN3C2=O)c(C)c1 (configuration not stated) | – | · | 0.71µM | – | –[11.4 µM] | 4.5
CCOc1ccc(C(=O)c2cnc3ccccc3c2N2CCN(CC)CC2)cc1 | – | · | ? | – | – | ?
Cc1ccc(CNC(=O)C(=O)NCC(c2cccs2)S(=O)(=O)c2cccs2)cc1 (configuration not stated) | – | · | – | – | – | ·
Cc1ccc(N(Cc2ccc(C(=O)NCC3CCCO3)cc2)S(C)(=O)=O)cc1C (configuration not stated) | – | – | – | – | – | ·
Cc1ccc(OCC(=O)NCC2(N3CCOCC3)CCCCC2)cc1C | ? | · | – | – | – | ·
COc1ccc(CCNc2nc(=S)[nH]c3cc(OC)c(OC)cc23)cc1OC | – | · | ? | – | ? | ·
COc1ccc(C(=O)Nc2ccc(N3CCCC3)cc2)cc1 | – | · | 1.58µM | ? | –[11.4 µM] | 1.26
N#Cc1c(C(F)(F)F)cc(-c2cccs2)nc1SCC(=O)Nc1ccc(F)cc1 | – | · | – | – | – | ·
COc1ccccc1Nc1ncc(-c2cccs2)s1 | ? | – | ? | ? | ? | · | RGS4 confirm=?
O=c1[nH]c2cc3c(cc2cc1CN(Cc1cccs1)Cc1nnnn1Cc1ccco1)OCCO3 | · | ? | ? | – | ? | · | RGS4 confirm=9.5
O=C(OCC#CCSc1nnc(-c2ccc(Cl)cc2)o1)c1ccc(F)cc1 | · | · | · | · | – | ·
Nc1nn(-c2ccccc2)nc1C(=O)OCc1ccc(Cl)cc1 | – | · | – | – | – | ·
CN1CCN(/N=C/c2ccc(Cl)c(Cl)c2)CC1 | ? | – | ? | – | ? | ·
COc1ccc(CN2CCc3c([nH]c4ccccc34)C2)cc1Br | 14.1µM | – | ? | – | 20µM | 5.02
Cc1cccc(NC(=O)c2c(NC(=O)c3ccccc3)sc3c2CCCC3)c1 | 56.2µM | · | 1.26µM | – | 79.4µM | 2
COc1c(N2CCN(C(=S)NC3CC4CCC3C4)C(C)C2)c(F)cc2c(=O)c(C(=O)O)cn(C3CC3)c12 (configuration not stated) | ? | – | – | – | – | ·
CN1CCN(Cc2nc3ccccc3c(=O)n2Cc2nc(-c3ccc4ccccc4c3)cs2)CC1 | ? | – | ? | ? | ? | ·
COc1ccc2nc(NC(=O)CSc3nc(C)cc(=O)[nH]3)sc2c1 | – | · | 2.82µM | – | – | 25.1
c1ccc2c(NC3CC3)nc(-c3ccoc3)nc2c1 | · | · | –[0.501 µM] | · | · | · | RGS4 confirm=?
